Test [1] can be described thus: inhibitors of TNFa-induced NFkB p65 translocation, primary screen, imaging, HUVEC, MLSMR starter and 10KST1 sets (AID 438;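 active means inhibition above 20% together with a positive visual image hit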;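 further: compound added about 3h40 before a 20 min TNFalpha stimulation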;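 on inhibition: signal is the nuclear over cytoplasmic p65 intensity ratio per well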). Conditions: HUVEC TNFa-induced p65 nuclear translocation; cell count: measured here: nuclei count (cytotoxicity indicator), at 2.08 µM; inhibition: at 2 µM, stronger effect = higher value, 0% TNFa-plus-vehicle, 100% no-TNFa wells.
Test [2] can be described thus: inhibitors of mutant huntingtin aggregation, primary screen, imaging, exon1htt(103Q)mCFP cells, high-content imaging (AID 483;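 active means visual image review flags a hit and inhibition of aggregation exceeds 20%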;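 further: compound exposure lasted 3 days before fixation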;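 on nuclei count: percent of the per-plate median nuclei count of sample wells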). The note with it: exon1htt(103Q)mCFP cell line, aggregate imaging, at 2 µM; inhibition of aggregation: stronger effect = higher value; nuclei count: measured here: cell count, toxicity.
The nature of test [3]: inhibitors of E-selectin induction by TNFa, primary screen, imaging, HUVEC, immunofluorescence, MLSMR starter and 10KST1 sets (AID 487).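 On inhibition: signal is fraction of cell area covered by stained E-selectin grains.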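 On nuclei count: 100% = median nuclei count of all wells on the same plate.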 Conditions: HUVEC TNFalpha-induced E-selectin immunofluorescence imaging, at 2 µM; inhibition: stronger effect = higher value; nuclei count: measured here: cell number, toxicity.
The target of test [4] is Voltage-gated potassium channel subunit beta-2 (Rattus norvegicus) (UniProt P62483). As to the kind of experiment: KvBeta enzyme negative modulators, primary screen, biochemical, NADPH fluorescence (AID 622;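 active means fluorescence slope higher than the sample average by over 3 SD, cut at about -0.22 in these data, passing the limit was not always enough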;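 further: slope of raw intensity against log time taken from 70 to 1610 s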). Conditions: recombinant KvBeta, 4-cyanobenzaldehyde reduction, at 10 µM, stronger effect = higher value.
The target is the same in test [5]. As to the kind of experiment: KvBeta positive modulators, primary screen, biochemical, NADPH fluorescence (AID 623;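 active means NADPH fluorescence slope more negative than the mean of all samples by about 3 SD, 99.7% confidence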;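 further: fluorescence intensity change per second fitted from 20 to 320 s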). The note with it: Recombinant KvBeta, NADPH fluorescence decrease slope, 10 min; at 10 µM; stronger effect = lower value.
The target in test [6] is Alpha-2C adrenergic receptor (Homo sapiens) (UniProt P18825). The test can be described thus: modulators of alpha2C/GIRK thallium flux, primary screen, cell-based, HEK293 alpha2C/GIRK1/2 (AID 624;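 active means fluorescence slope after compound addition differing from the mean of all screened samples at 99.7% confidence, in either direction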;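 further: slope of fluorescence ratio to pre-addition baseline per second over 15 to 24 s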). Conditions: thallium flux BTC fluorescence, at 10 µM, actives lie on both sides.
A short description of test [7]: inhibitors of Sendai virus-induced IRF3 signaling, primary screen, TLR/RLR signaling modifier project, cell-based, Sendai virus stimulus, luciferase, 10K MLSCN set (AID 602276;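 active means inhibition at or above 50% at 10 µM; inactive means inhibition below 50%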;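 further: firefly luciferase from ISG56 promoter only with Renilla not read in this screen; 0% = Sendai virus plus DMSO and 100% = medium plus DMSO without virus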). Conditions: HEK293 RL24 IRF3 luciferase reporter, at 10 µM, stronger effect = higher value. (In a reporter assay the amount or activity of a reporter protein is the signal.)
Test [8] in a line: inhibitors of poly I:C-induced TLR3 signaling, primary screen, cell-based, poly I:C stimulus, luciferase, 10K MLSCN set (AID 602277;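 active means inhibition of the reporter signal at or above 50%; inactive means inhibition below 50%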). The note with it: HEK293-TLR3 RL24 IRF3 luciferase reporter, at 10 µM, stronger effect = higher value.

The source made the active and inactive calls.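 How the source made its calls, unless noted: active means visually confirmed hit in the image check and inhibition above 20%; inconclusive means visually confirmed hit but inhibition not above 20%; inactive means no visual hit in the image check.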

Sequence of Alpha-2C adrenergic receptor (Homo sapiens) (P18825 whole entry, looked up): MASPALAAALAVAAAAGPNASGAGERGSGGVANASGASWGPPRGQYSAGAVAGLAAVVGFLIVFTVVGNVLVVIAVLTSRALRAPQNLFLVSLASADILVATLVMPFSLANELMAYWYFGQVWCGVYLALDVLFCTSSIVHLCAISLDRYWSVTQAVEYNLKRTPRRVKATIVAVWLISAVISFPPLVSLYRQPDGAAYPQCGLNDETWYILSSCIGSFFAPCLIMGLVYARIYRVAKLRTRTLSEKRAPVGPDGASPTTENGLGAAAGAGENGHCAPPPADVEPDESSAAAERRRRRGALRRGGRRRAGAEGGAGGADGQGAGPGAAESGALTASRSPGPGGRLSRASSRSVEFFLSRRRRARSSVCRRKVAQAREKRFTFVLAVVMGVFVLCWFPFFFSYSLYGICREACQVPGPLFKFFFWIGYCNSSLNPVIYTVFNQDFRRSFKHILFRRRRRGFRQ
Sequence of Voltage-gated potassium channel subunit beta-2 (Rattus norvegicus) (P62483 whole entry, looked up): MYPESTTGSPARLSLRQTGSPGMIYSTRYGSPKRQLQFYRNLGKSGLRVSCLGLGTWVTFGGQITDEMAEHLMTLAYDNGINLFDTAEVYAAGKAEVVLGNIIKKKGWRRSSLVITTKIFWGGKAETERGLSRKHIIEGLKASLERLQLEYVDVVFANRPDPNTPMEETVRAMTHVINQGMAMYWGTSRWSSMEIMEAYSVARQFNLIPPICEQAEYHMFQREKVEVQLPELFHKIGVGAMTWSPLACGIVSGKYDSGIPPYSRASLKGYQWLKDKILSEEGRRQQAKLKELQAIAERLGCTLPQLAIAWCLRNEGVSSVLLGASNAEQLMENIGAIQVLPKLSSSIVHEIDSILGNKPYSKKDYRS

In general, inhibition refers to the drop in the measured response relative to a control, in per cent. `CN1CCCN(CC(O)COCc2cccs2)CC1` (centres undefined): the cell count in test [1] came out at 489. For the same molecule, the inhibition in test [1] was -6.7% (inactive); in test [3] it was -66% (inactive); in test [7], -7.31% (inactive); in test [8], 24.2% (inactive). The inhibition of aggregation in test [2] is -19.8% (inactive). Besides, the nuclei count in test [2] is 108%; in test [3], 153%. In addition, the fluorescence slope in test [4] is -0.489 (inactive). Moreover, in test [5], the NADPH fluorescence slope is -3.2e-05 (inactive). The slope in test [6] was 0.00614 (inactive).

Take `CCN(CC)CCOC(=O)c1c(C)oc2ccc(O)cc12`: the cell count in test [1] amounted to 418. Moreover, the inhibition in test [1] was 11.9% (inactive); in test [3], 30.6% (inactive); in test [7], 8.25% (inactive); in test [8] it was 6.72% (inactive). Besides, the inhibition of aggregation in test [2] is -8.4% (inactive). In addition, the values for the nuclei count in test [2] and in test [3] were 74.1% and 106%, respectively. Further, the fluorescence slope in test [4] was -0.5 (inactive). Further, the NADPH fluorescence slope in test [5] was -8e-05 (inactive). The slope in test [6] was 0.00511 (inactive).

Consider `CC(C)[C@H](NC(=O)NC1CCCC1)C(=O)O`, for which the cell count in test [1] is 252. Also, the inhibition in test [1] is 2.5% (inactive); in test [3], 3.3% (inactive); in test [7], 5.42% (inactive); in test [8], 16.1% (inactive). In test [2], the inhibition of aggregation is 7.6% (inactive). The nuclei count in test [2] came out at 87.5%; in test [3], 91.7%. Further, the fluorescence slope in test [4] is -0.462 (inactive). In addition, in test [5], the NADPH fluorescence slope is 2e-05 (inactive). Further, the slope in test [6] is 0.0056 (inactive).

For `Cc1ccc(CN2C(=O)CCC2C(=O)NC2CCCC2)cc1` (centres undefined), in test [1], the cell count worked out at 382. In addition, the inhibition was 1.3% (inactive) in test [1], -19% (inactive) in test [3], 12.8% (inactive) in test [7] and 21.8% (inactive) in test [8]. Further, the inhibition of aggregation in test [2] was 6.6% (inactive). Further, the nuclei count in test [2] was found to be 103%; in test [3] it was 111%. Further, in test [4], the fluorescence slope was -0.589 (inactive). Further, the NADPH fluorescence slope in test [5] is -3.4e-05 (inactive). For the same molecule, the slope in test [6] was 0.00496 (inactive).

`CCCCCCOC(=O)C(C#N)c1nc2ccccc2nc1N1CCCCC1` (centres undefined): the cell count in test [1] came out at 513. Further, the inhibition in test [1] is 5.7% (inactive); in test [3] it was -28.3% (inactive); in test [7], 6.89% (inactive); in test [8], 23.9% (inactive). Moreover, the inhibition of aggregation in test [2] was 6.3% (inactive). The nuclei count was 89.3% in test [2] and 137% in test [3]. The fluorescence slope in test [4] is -0.393 (inactive). For the same molecule, in test [5], the NADPH fluorescence slope was 3.7e-05 (inactive). Moreover, the slope in test [6] was 0.00357 (inactive).

Take `CC(=O)NCCc1nc2ccccc2[nH]1`: the cell count in test [1] came out at 736. For the same molecule, the inhibition was -4.3% (inactive) in test [1], -6.5% (inactive) in test [3], 12.7% (inactive) in test [7] and 33.6% (inactive) in test [8]. The inhibition of aggregation in test [2] was -14% (inactive). In addition, the results for the nuclei count in test [2] and in test [3] were 114% and 106%, respectively. Further, in test [4], the fluorescence slope is -0.553 (inactive). Also, the NADPH fluorescence slope in test [5] is -2.7e-05 (inactive). Also, in test [6], the slope was 0.00636 (inactive).

As to `O=C(Nc1ccc2c(c1)OCCO2)c1ccco1`, the cell count in test [1] worked out at 337. Further, the inhibition in test [1] is -3.5% (inactive); in test [3] it was 6.1% (inactive); in test [7], -48.4% (inactive); in test [8], -81.4% (inactive). In test [2], the inhibition of aggregation was -13.9% (inactive). Moreover, the nuclei count in test [2] was 118%; in test [3], 102%. In addition, the fluorescence slope in test [4] is -0.488 (inactive). Further, the NADPH fluorescence slope in test [5] was -3.7e-05 (inactive). Moreover, the slope in test [6] was 0.00709 (inactive).

As for `CCc1cc2c(CN3CCN(CCO)CC3)cc(=O)oc2cc1O`, in test [1], the cell count amounted to 396. Also, the inhibition was 1.3% (inactive) in test [1], -34.5% (inactive) in test [3], 17.8% (inactive) in test [7] and 27% (inactive) in test [8]. Further, the inhibition of aggregation in test [2] was -12.5% (inactive). Besides, the nuclei count in test [2] turned out to be 102%; in test [3], 60.8%. Further, the fluorescence slope in test [4] was -0.0121 (active). The NADPH fluorescence slope in test [5] is 1.7e-06 (inactive). Also, in test [6], the slope was 0.00408 (inactive).

As to `Cn1c(COc2ccc(Cl)cc2)nnc1SCC(=O)NC1CCCCC1`, in test [1], the cell count was 328. In addition, the inhibition was -1.3% (inactive) in test [1], -90.6% (inactive) in test [3], -9.58% (inactive) in test [7] and -7.85% (inactive) in test [8]. Further, in test [2], the inhibition of aggregation is 19.6% (inactive). Further, the nuclei count stood at 91.8% in test [2] and 107% in test [3]. Besides, the fluorescence slope in test [4] was -0.545 (inactive). For the same molecule, the NADPH fluorescence slope in test [5] was -1.7e-05 (inactive). Moreover, the slope in test [6] was 0.00395 (inactive).

As to `COC(=O)c1ccsc1NC(=O)CN1C(=O)CCC1=O`, the cell count in test [1] is 479. Moreover, the inhibition in test [1] was -5.9% (inactive); in test [3], -15.8% (inactive); in test [7] it was -11.8% (inactive); in test [8], -9.21% (inactive). For the same molecule, the inhibition of aggregation in test [2] was 2.9% (inactive). For the same molecule, the values for the nuclei count in test [2] and in test [3] were 86.8% and 100%, respectively. Also, the fluorescence slope in test [4] is -0.476 (inactive). Besides, in test [5], the NADPH fluorescence slope is -3.2e-05 (inactive). For the same molecule, the slope in test [6] is 0.0049 (inactive).

In the case of `Cc1c(C(=O)OCCOC(C)C)[nH]c2c1C(=O)CC(c1ccco1)C2` (centres undefined), the cell count in test [1] is 482. Further, the inhibition in test [1] was 18% (inactive); in test [3], -59.6% (inactive); in test [7] it was 13.8% (inactive); in test [8] it was 82.1% (active). Besides, the inhibition of aggregation in test [2] is -3.7% (inactive). The nuclei count in test [2] is 5.8%; in test [3], 83.1%. The fluorescence slope in test [4] is -0.553 (inactive). For the same molecule, in test [5], the NADPH fluorescence slope was -3.5e-05 (inactive). In addition, the slope in test [6] is 0.00564 (inactive).

As for `Cc1cc(C)nc(N2CCC(C(=O)NC3CCCCCC3)CC2)n1`, in test [1], the cell count was 502. In addition, the inhibition is -11.2% (inactive) in test [1], 19.9% (inactive) in test [3], 16.4% (inactive) in test [7] and 16.2% (inactive) in test [8]. Further, the inhibition of aggregation in test [2] was 25.2% (inactive). Further, the nuclei count in test [2] worked out at 93.6%; in test [3], 90.5%. Further, the fluorescence slope in test [4] was -0.508 (inactive). For the same molecule, the NADPH fluorescence slope in test [5] is 6.6e-06 (inactive). Besides, the slope in test [6] is 0.00535 (inactive).

In the case of `O=C(Nc1ccncc1)C1CCCN(S(=O)(=O)c2cccc3cccnc23)C1` (centres undefined), in test [1], the cell count came to 686. For the same molecule, the inhibition is 6.8% (inactive) in test [1], -46% (inactive) in test [3], 40.7% (inactive) in test [7] and 34.4% (inactive) in test [8]. In addition, in test [2], the inhibition of aggregation is -328% (inactive). Also, the results for the nuclei count in test [2] and in test [3] were 4.8% and 104%, respectively. Besides, in test [4], the fluorescence slope was -0.548 (inactive). In addition, in test [5], the NADPH fluorescence slope was -3.9e-05 (inactive). Besides, the slope in test [6] is 0.00584 (inactive).

With `COc1ccc(N2CCN(Cc3nc(-c4ccc(Cl)cc4Cl)no3)CC2)cc1`, the cell count in test [1] was determined as 596. Further, the inhibition is -0.7% (inactive) in test [1], -48.8% (inactive) in test [3], 18.6% (inactive) in test [7] and 22.1% (inactive) in test [8]. In test [2], the inhibition of aggregation was 4.9% (inactive). Also, the nuclei count in test [2] was found to be 106%; in test [3] it was 122%. The fluorescence slope in test [4] was -0.421 (inactive). The NADPH fluorescence slope in test [5] is -7.7e-05 (inactive). Besides, the slope in test [6] is 0.00526 (inactive).

These data come from PubChem BioAssay.
